Most compounds without a hit are left out; they make up all but 2.8% or so of the library.
TWEAK Fn14 block – inhibitors of TWEAK-Fn14 interaction signaling; TWEAK-stimulated Fn14 reporter cells, luciferase luminescence, 8 h; inhibition, % at 10 µM; 2% of 360,000 active; AID 1159606; in the data active = inhibition above about 50%
PAX8 reporter – lowers PAX8-driven luciferase in RMG-I cells. RMG-I TPO-luciferase reporter, SteadyGlo, 24 h. inhibition, % at 12.6 µM. 1.2% of 360,000 active;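 active = mean replicate inhibition at least 60% with every replicate also reaching 60%; inconclusive = only one of the two criteria is met; inactive = mean below 60% and not all replicates reaching 60%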;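 also: luciferase light reporting Pax8 driven TPO promoter activity; plate controls were median of neutral control wells for no effect and mitoxantrone controls for full effect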
EWS-Fli inh – EWS/Fli transcriptional activity inhibition; A673 NR0B1-luciferase reporter, viability-normalised; 0.67% of 350,000 active; AID 651661; inhibition, % at 12.6 µM;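 active = mean inhibition of at least 50% after viability correction, with every replicate also passing that limit; inconclusive = mean reaches 50% but only one of two replicates passes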;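 also: firefly luciferase signal divided by Alamar Blue viability fluorescence both relative to DMSO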
LGR2 antag – Drosophila LGR2 receptor signaling inhibition; HEK293 LGR2, CRE-luciferase, bursicon-stimulated, 4 h; AID 720647; 0.35% of 380,000 active; inhibition, % at 9.99 µM;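 active = drop in luminescence signal, shown as inhibition above about 50% in the replicate tests, limit read from the data, passing the limit was not always enough; inconclusive = probably only some replicates passing the limit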;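 also: agonist challenge used bursicon conditioned medium at about half maximal strength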
TROY NFkB inh – blocks TROY-dependent signaling in reporter cells. AID 1347056. Q293 LMP1-TROYcd NF-kB luciferase reporter, 4 h. inhibition, % at 10 µM. 0.98% of 360,000 active;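 active = compounds whose plate-normalised and pattern-corrected inhibition of the luciferase reporter signal at the single screening dose is 50% or more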
Active calls of the source: *; ? = inconclusive; . = no result given.

SMILES	TWEAK Fn14 block	PAX8 reporter	EWS-Fli inh	LGR2 antag	TROY NFkB inh
COc1ccc(-n2ncc3c(N4CCN(c5cc(C)ccc5C)CC4)ncnc32)cc1	-18	-3	7	9	-11
COCCNc1nc(NCc2ccccc2)nc2ccsc12	24	3	-4	-10	39
Cn1c(CCN2CCCC2)nc2cc(NS(=O)(=O)c3ccc(F)cc3)ccc21	13	84*	-2	14	3
COc1ccc(CCn2c(C3CCCCC3)nc3c(c(=O)c4ccccc4n3C)c2=O)cc1	0	40	56*	27	65*
N/C(Cc1ccc([N+](=O)[O-])cc1)=N\OC(=O)c1ccc2ccccc2c1	-3	.	.	.	59*
COC(=O)N(C)C[C@@H]1OCc2ccccc2-c2ccccc2C(=O)N([C@@H](C)CO)C[C@@H]1C	.	.	-13	-9	.
O=C(O)C(=O)/C(=C\c1ccc(Cl)cc1)c1ccc2ccccc2n1	34	1	-42	-40	53*
O=C1/C(=N\S(=O)(=O)c2cccs2)C([n+]2ccccc2)=C([O-])c2ccccc21	27	78*	-10	?	83*
Cc1cc(C(F)(F)F)nn1CC(=O)Nc1cccnc1	66*	.	.	.	.
CNCc1ccccc1Sc1ccc(O)c(O)c1	4	76*	-4	?	-13
COc1ccccc1CNC(=O)C[C@@H]1CC[C@@H]2[C@H](COC[C@H](O)CN2C(=O)Nc2ccc(C(F)(F)F)cc2)O1	.	14	5	8	.
CO[C@@H]1CN(C)C(=O)c2ccc(NC(=O)C3CCC3)cc2OC[C@H](C)N(Cc2ccc(F)cc2)C[C@@H]1C	.	-25	11	-16	.
COCc1cn(CC[C@H]2CC[C@H](NC(=O)Nc3ccc(C(F)(F)F)cc3)[C@H](CO)O2)nn1	.	.	.	0	.
O=C(NC(Nc1ncc(S(=O)(=O)c2ccc([N+](=O)[O-])cc2)s1)(C(F)(F)F)C(F)(F)F)c1ccc(Cl)cc1	47	76*	.	.	53*
Cc1ccc(C(=O)OC2OC(=O)C(Cl)=C2N2CCOCC2)cc1 (stereo not given)	58*	-2	.	23	21
CO[C@@H]1CN(C)C(=O)c2cc(NC(=O)c3nc4ccccc4s3)ccc2OC[C@H](C)N(Cc2cncnc2)C[C@H]1C	.	.	-14	-21	.
Cc1ccc(C#CC[N+]2(CC#Cc3ccc(C)cc3)CCCCC2)cc1	34	69*	33	23	34
COc1ccc(C(=O)N[C@H](C(=O)Nc2nc3ccccc3[nH]2)C(C)C)cc1	15	-1	?	-28	-2
Cc1cc(COc2ccccc2)oc1C(=O)O	90*	-15	-38	20	58*
COc1cccc(S(=O)(=O)Nc2ccc3c(c2)C(=O)N(C)[C@H]2CC[C@H](CC(=O)O)O[C@@H]2CO3)c1	.	1	0	-9	.
NNC(=O)c1[nH]c2ccc([N+](=O)[O-])cc2c1-c1ccccc1	-7	-20	11	7	22
Fc1cccc2sc(Nc3nnc(-c4ccccc4)o3)nc12	103*	.	.	.	-47
CCOc1ccccc1/C=N/n1nnnc1N	74*	-8	10	-12	-10
CO[C@@H]1CN(C)C(=O)c2ccc(NC(=O)CC(F)(F)F)cc2OC[C@H](C)N(C(C)=O)C[C@@H]1C	.	-4	-4	-8	.
COc1cc(C(=O)OCC(=O)Nc2sccc2C(N)=O)cc(OC)c1OC	31	9	61*	-6	33
SMILES	TWEAK Fn14 block	PAX8 reporter	EWS-Fli inh	LGR2 antag	TROY NFkB inh
N#CNC(=Nc1cccc(F)c1)SCc1ccccc1F	0	-4	-39	1	59*
CO[C@H]1CN(C)C(=O)c2ccc(NS(C)(=O)=O)cc2OC[C@@H](C)N(CCC(F)(F)F)C[C@H]1C	.	-9	-4	1	.
COc1ccc(NC(=O)Nc2ccc3c(c2)C(=O)N([C@@H](C)CO)C[C@@H](C)[C@H](CN(C)C(=O)C2CCCCC2)OCCCC[C@@H](C)O3)cc1	.	-1	12	10	.
OC1CCC(Nc2ccn3nc(-c4cccc(OCc5ccccc5)c4)cc3n2)CC1 (stereo not given)	42	5	-23	52*	35
CCN(CC)CCN1C(=O)c2ccccc2NC1c1ccc(N(C)C)cc1 (stereo not given)	68*	.	.	.	21
CNC(=O)C[C@H]1CC[C@H]2[C@@H](COc3ccc(NC(=O)c4ccc(F)cc4)cc3C(=O)N2C)O1	.	0	-5	-14	.
C[C@@H](c1ccccc1)N1C[C@H]2CCCN2c2cc(Br)ccc2S1(=O)=O	26	36	63*	-4	-3
O=C(N/N=C/c1ccc([N+](=O)[O-])s1)c1ccncc1	12	.	.	.	16
O=C(c1ccc(Cl)nc1)N1CCc2ccccc2C1	79*	.	.	11	.
COc1ccc(-n2cccc2C=O)cc1OC	-1	-18	.	.	-16
CCOc1ccc2c(c1)C(C)=CC(C)(C)N2S(=O)(=O)c1ccc(C)cc1	35	82*	24	-4	14
O=C(CSCc1nc2ccccc2[nH]1)Nc1ccc2ccccc2c1	9	.	.	.	-6
CCOC(=O)C1=C(CNCc2ccccc2Cl)NC(=O)NC1c1cccc([N+](=O)[O-])c1 (stereo not given)	1	14	3	11	6
CCC(=O)Nc1ccc2c(c1)C(=O)N(C)[C@@H]1CC[C@H](CC(=O)NCc3ccc(OC)cc3)O[C@@H]1CO2	.	-2	-2	15	.
Cc1ccc(S(=O)(=O)N(C)C[C@@H]2Oc3ccc(NS(=O)(=O)c4ccc(Cl)cc4)cc3C(=O)N([C@H](C)CO)C[C@H]2C)cc1	.	.	-6	11	.
C[C@@H]1CCCCO[C@@H](CN(C)Cc2ccncc2)[C@@H](C)CN([C@@H](C)CO)C(=O)c2cc(NC(=O)Nc3ccccc3)ccc2O1	.	6	.	-9	.
C[C@H]1CN([C@@H](C)CO)C(=O)c2cc(NC(=O)c3ccncc3)ccc2O[C@@H]1CN(C)Cc1ccc(-c2ccccc2)cc1	.	22	0	-32	.
Cc1noc(/C=C/c2ccccn2)c1[N+](=O)[O-]	56*	37	40	34	23
Cc1ccc(C2=NN(C(=S)Nc3ccccc3)C(c3ccco3)C2)cc1 (stereo not given)	48	.	.	.	57*
CCOc1ccc(CNc2ccc(N3CCCC3)cc2)cc1	55*	.	-13	.	40
C[C@H](NC(=O)c1[nH]cnc1C(=O)Nc1ccc(CNC(=O)OC(C)(C)C)cc1)C(=O)OCc1ccccc1	52*	8	10	0	74*
COc1ccc(Oc2ccc(/C=C/C(=O)c3cccc(OC)c3)cc2[N+](=O)[O-])cc1	60*	108*	49	13	-1
COc1cc(C(=O)NCc2ccccc2)ccc1OC(F)F	32	-4	13	-21	5
